Bioassay records deposited in PubChem by National Center for Advancing Translational Sciences (NCATS).
NS1 function inh: influenza NS1 inhibition. Potency, µM (highest dose often 46.1 µM), for inactives: at the highest dose activity, positive = more growth. 270,000 compounds, 0.4% hits; calls by dose curve; further: potency means the concentration at half of the fitted maximal effect; actives are rising curves; nearly all actives have a fitted effect of over 50% in size
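Recovery from NS1-induced slow growth read by OD600 in budding yeast switched to galactose assay medium (pH 6.0, -URA) at 1:100 dilution. Compound 23 nl per well; the matching strain lacking NS1 serves as control.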
Pf growth 48h: P. falciparum growth inhibition at 48 hours (one generation); AID 504832; Potency, µM (highest dose often 28.7 µM), inactives show top-dose activity change, negative = inhibition, hits mostly inhibitors; 310,000 compounds, 5.9% hits; P. falciparum luciferase growth in erythrocytes, 48 h; further: potency means the concentration at half of the fitted maximal effect; on the % scale 0 is the no-effect control and ±100 the full control effect
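First compound was added to culture medium, then infected red cells at 0.1% parasitemia and 2% hematocrit (final). After incubation at 37 C under 5% CO2, luciferase detection reagent was dispensed and light output recorded.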
SARS PLpro yeast: SARS-CoV PLP inhibition in yeast; S. cerevisiae expressing SARS-CoV PLpro, growth rescue; Potency, µM (top dose mostly 32.9 µM), without a hit: top-dose activity, positive = growth rescue, actives largely listed as activators; 330,000 compounds, 0.19% hits; calls by dose curve; further: potency means the concentration at half of the fitted maximal effect; 0% is about no effect; nearly all actives have a fitted effect of over 55% in size
Shiga toxin inh: Shiga toxin inhibition; inhibition, % at 38.7 µM; Vero cells, Shiga toxin protein synthesis inhibition reporter; 290,000 compounds, 9.2% hits; in the data active means inhibition mostly above about 28%, no sharp cut-off; inactive means mostly below about 43%; further: 0% is about no effect
Cycloheximide cs: counter-screen for Shiga toxin inhibitors: cycloheximide protein synthesis inhibition | cell reporter, cycloheximide protein synthesis inhibition counterscreen | max response, % | 300,000 compounds, 12% hits; in the data active means max response mostly above about 13%, no sharp cut-off; inactive means mostly below about 14%; further: read at 38.3 µM for the half of the compounds with a filed dose; 0% is about no effect
Pf growth 96h: inhibits malaria parasite growth, 96 h | P. falciparum luciferase reporter growth, 96 h | Potency, µM (series often up to 28.7 µM), for inactives: at the highest dose activity change, negative = inhibition, hits mostly inhibitors | 320,000 compounds, 6.9% hits; further: potency means the concentration at half of the fitted maximal effect; on the % scale 0 is the no-effect control and ±100 the full control effect
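Cell-based qHTS: luciferase-tagged P. falciparum in erythrocytes (2% hematocrit, 0.05% parasitemia final) incubated with compounds for 96 hours, 37 C, 5% CO2; luciferase detection reagent then added and luminescence measured.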
* marks the source's active call; other numbers are inactive results; i = inactive; ? = inconclusive; . = not tested or not shown; [ ] = dose if it differs, or a comment. A selection: hits, their analogues and other compounds. The true share with any hit is near 21%. Unless noted, the call rests on the fitted dose curve; in most records, active means well fitted inhibition curve with a large enough effect; inconclusive means small, poorly fitted or top-dose-only effect, or another doubt; inactive means no such curve, though single readings can be large or run the other way.

SMILES	NS1 function inh	Pf growth 48h	SARS PLpro yeast	Shiga toxin inh	Cycloheximide cs	Pf growth 96h
Cn1c(=O)c2c(nc(SCC(=O)NCc3ccc4c(c3)OCO4)n2Cc2ccc(Cl)cc2)n(C)c1=O	5%	9.3µM*	-14%	1	-1	-10%
O=C1OC(c2cccs2)=N/C1=C\c1ccc(-c2ccccc2Cl)o1	-10%	27%	-1%	-2	0	25%
N#CCCN(C(=O)COC(=O)c1ccc2ccccc2n1)c1ccccc1	.	-8%	2%	.	.	-10%
CN(CC(=O)Nc1ccccc1Br)C(=O)c1ccc(-c2ccc(Cl)cc2)o1	-19%	?	-3%	-13	6	?
Cc1ccnc(NC(=O)c2ccccc2NC(=O)C(C)(C)C)c1	-4%	?	-9%	-2	0	?
COc1ccc(C2=CC(=O)C=CC2=O)cc1	-140%	9.3µM*	-5%	-2	9.3*	10µM*
COc1cccc(NC(=O)c2ccccc2)c1	.	97%	-3%	.	.	83%
Cc1ccc(OCC(=O)N(Cc2cccc(F)c2)C2CCS(=O)(=O)C2)cc1 (stereo unspecified)	-6%	?	7%	-4	-1	10µM*
COCCn1c(SCC(=O)NC2CCCC(C)C2C)nc2ccccc2c1=O (stereo unspecified)	.	2%	0%	.	.	-21%
CCCCn1cc[n+](C)c1	.	.	.	5	-6	.
CC(C)C(=O)Nc1ccc(-c2nnc(-c3ccccc3)o2)cc1	-7%	181%	0%	119*	72*	224%
CC(=O)Nc1cccc(-c2csc(NCc3ccco3)n2)c1	4%	?	-4%	51*	17	72%
COc1ccc(C(=O)OCCCc2cc3ccccc3c(=O)o2)cc1	.	41%	-1%	.	.	59%
O=C(O)CCCC(=O)Nc1ccc(-n2ccc(C(F)(F)F)n2)cc1	2%	4%	-2%	-10	-2	16%
Cc1nnc2ccc(-c3cccc(NS(=O)(=O)c4ccccc4Cl)c3)nn12	.	12µM*	-2%	.	.	?
COCCCn1cnnc1SCc1nc2sc(C(C)=O)c(C)c2c(=O)[nH]1	-4%	52%	-3%	-8	-3	43%
CC(C)c1ccc(/C=C2\NC(=S)N(Cc3cccnc3)C2=O)cc1	-5%	?	-1%	-5	-3	?
O=C(CN1CCN(c2ncccn2)CC1)NCc1ccccc1	7%	-5%	2%	-17	-4	.
c1ccc(CNc2nc(-c3cccnc3)nc3ccccc23)cc1	-40%	9.3µM*	-5%	-6	-2	8.3µM*
O=C(Nc1cccc(S(=O)(=O)N2CCOCC2)c1)c1cccc(S(=O)(=O)N2CCCCC2)c1	.	?	-3%	.	.	?
O=C(Nc1ccc(CN2CCOCC2)cc1)c1cccc(F)c1	-2%	149%	11%	81*	52*	8%
O=C(Cc1ccccc1)NNC(=O)C1CCCC1	4%	?	0%	26	8	1%
C=CCNc1nc(Nc2ccccc2F)nc(OCC)n1	.	225%	-2%	123*	47*	10%
COCCNC(=O)c1ccccc1NC(=O)c1ccccc1SC	2%	-15%	-1%	-6	18	-22%
Cc1nn(-c2ccc(N3CCOCC3)nn2)c(C)c1CCC(=O)Nc1ccccc1	-2%	34%	-1%	20	26*	-14%
SMILES	NS1 function inh	Pf growth 48h	SARS PLpro yeast	Shiga toxin inh	Cycloheximide cs	Pf growth 96h
O=C(c1ccccc1OCc1ccc(Cl)cc1)N1CCN(c2ccccn2)CC1	.	?	-5%	.	.	0%
COc1cc(NC(=O)NC2Cc3ccccc3C2)cc(OC)c1	-4%	?	-2%	53*	20*	?
O=C(Nc1ccccc1F)c1ccc(CSc2ccccc2)o1	-51%	34%	-9%	63*	54*	0%
Cc1cccc2cc(C#N)c(NCCNS(=O)(=O)c3ccc4c(c3)OCCO4)nc12	-34%	-15%	0%	-7	-5	5.2µM*
COc1ccccc1N/N=C(\C#N)C(=N)N1CCOCC1	.	12%	-11%	14	6	68%
COc1ccc(Cl)cc1N(CC(=O)NCCSc1ccccn1)S(=O)(=O)c1ccccc1	5%	-17%	-6%	-15	-6	1.7µM*
Cc1cc(/C=C2\C(=N)N3N=C(C(C)C)SC3=NC2=O)c(C)n1-c1ccccc1	.	-2%	-4%	21	9	12µM*
Clc1ccc(/C=N/Nc2nnc(Cl)c3ccccc23)cc1	-1%	332%	2%	55*	18*	-11%
Cc1cccc(NS(=O)(=O)c2cccc(C(=O)N3CCN(S(=O)(=O)c4ccccc4)CC3)c2)c1	.	?	-25%	.	.	12µM*
N#Cc1cccc(S(=O)(=O)NCc2nnc3ccccn23)c1	.	-20%	0%	.	.	-20%
COC(=O)CC1(C(=O)OC)Oc2ccc(Br)cc2C(=O)N1c1ccc(Br)cc1Cl (stereo unspecified)	10%	?	-4%	-3	0	12µM*
COc1ccc2cc(C(=O)Nc3ccc(S(N)(=O)=O)cc3)sc(=O)c2c1OC	7%	12%	5%	-11	-2	8%
CCN(C(=O)CSc1nnc(CNc2cccc(OC)c2)n1C1CCCCC1)C1CCS(=O)(=O)C1 (stereo unspecified)	?	?	1%	-9	21	4.1µM*
O=C(COC(=O)c1ccc2c(c1)OCCO2)NCCC1=CCCCC1	-18%	27%	2%	100*	23*	?
COc1cccc(CNCC(O)(c2ccc(Cl)cc2)c2ccc(Cl)cc2)c1	-60%	6.6µM*	-3%	57	-4	1.3µM*
NC(=O)c1cc2cc([N+](=O)[O-])ccc2oc1=O	1%	3%	5%	-21	-1	20%
NC(=O)Cn1cc(/C=N\NS(=O)(=O)c2ccc(Cl)cc2)c2ccccc21	-1%	9%	1%	-9	-2	27%
CCc1cc(=O)oc2c3c(cc(OCC(=O)NCCCCCC(=O)O)c12)OC(C)(C)CC3	3%	?	-2%	-5	-2	?
O=C(NCc1ccc(Cl)cc1)N1CCc2ccccc2C1	-4%	1%	0%	30	29*	8%
CCC(C)[C@H](NC(=O)Nc1ccc(C)cc1C)C(=O)O (stereo partly specified)	2%	9%	1%	57	-1	25%
c1ccc(C2CNCCc3ccccc32)cc1 (stereo unspecified)	5%	-2%[0.00184 µM]	0%	-13	-7	1.7µM*
O=C(CN1CCC(n2nnc3cc(F)ccc32)CC1)NC1CC1	0%	27%	-9%	-10	-3	3%
Cc1ccc(NC(=O)c2cnn(-c3ccccc3)c2C)cc1	-45%	92%	-2%	.	32*	133%
COc1ccc(-c2csc(-n3ncc(-c4cccs4)c3N)n2)cc1	10%	7%	0%	31	4	?
COc1cccc(CC(=O)Nc2ccc(S(=O)(=O)N3CCCCC3)cc2)c1	.	.	0%	.	.	.
